About 3,200 (25%) of roughly 13,000 compounds showed an effect of 50% or more. Some of the results follow.
The compounds below were run on P. falciparum stage V gametocytes. Conditions: 48 h, 5 µM; inhibitor.
Set-up: BacTiter-Glo ATP luminescence viability of purified stage V gametocytes in 384-well plates, per cent inhibition versus DMSO

| Structure (SMILES) | % Inhibition [%] |
| --- | --- |
| CC(C)CNCc1ccc(-c2ccc(CNC3CCN(Cc4ccccc4)CC3)cc2)cc1 [TCMDC-140488] | 73.02 |
| Clc1ccc(-c2cc3c(NCc4ccncc4)nccc3s2)cc1 [TCMDC-135202] | 11.9 |
| COc1ccccc1CCNc1nc(C)cc(NCCC(=O)Nc2ccccc2)n1 [TCMDC-134800] | 76.83 |
| O=C(CC(=O)C(F)(F)F)c1ccc2c(c1)OCO2 [TCMDC-125824] | -11.59 |
| CC(C)Nc1cc(C(=O)N[C@@H](Cc2ccccc2)[C@H](O)CNC2CCOCC2)c(F)c(N2CCCCS2(=O)=O)c1 [TCMDC-135541] | -18.96 |
| CN1CCN(Cc2cccc(-c3cc4nccc(Nc5ccc(Oc6ccccc6)cc5)c4cc3Cl)c2)CC1 [TCMDC-138460] | 0.7486 |
| CCOc1ccc2nc3cc([N+](=O)[O-])ccc3c(N)c2c1 [TCMDC-125852] | 122.1 |
| Cc1nc2ccc3ccc(CNc4ccc5c(c4)CN([C@@H](CCC(=O)O)C(=O)O)C5=O)cc3c2c(=O)[nH]1 [TCMDC-131928] | 20.65 |
| O=S(=O)(c1ccc(Cl)cc1Cl)N1CCCCC(c2ccc(C(F)(F)F)cc2)=N1 [TCMDC-134536] | 0.9055 |
| O=C(Nc1ccc(S(=O)(=O)N2CCCCC2)cc1)c1cc(-c2ccccc2O)n[nH]1 [TCMDC-124310] | -14.76 |
| Nc1nc(N)c2cc(Cc3ccc([N+](=O)[O-])cc3)cnc2n1 [TCMDC-137920] | -6.074 |
| CC(C)CC1c2[nH]c3ccccc3c(=O)c2CN1C(=O)OC(C)(C)C (stereo not drawn) [TCMDC-134513] | 44.74 |
| Cc1cc(O)c(CNC2CCCCC2)cc1C [TCMDC-137589] | -0.1252 |
| COc1ccc2nccc([C@@H](O)CN3CCC(NC(=O)Cc4ccc(Br)c5ccccc45)CC3)c2c1 [TCMDC-141168] | -21.28 |
| COc1ccc(C2=CCN(c3ccc(Cl)c(Cl)c3)C2=O)cc1OCCN1CCCCC1 [TCMDC-138795] | 24.05 |
| CC(C)OCCCNC(=O)c1nc(-c2cccc(C(F)(F)F)c2)sc1C(C)C [TCMDC-133788] | 3.705 |
| COc1cc(NC(=O)/C=C/c2cc(F)cc(F)c2F)cc(OCCN2CCC(O)(c3ccccc3)CC2)c1 [TCMDC-140936] | -10.33 |
| CC[C@@H]([C@@H](Cc1cc2ccccc2s1)C(=O)N[C@@H](CCCCNC(=O)OCc1ccccc1)C(=O)Nc1ccccn1)N(O)C=O [TCMDC-138086] | 8.625 |
| O=C(NCCc1ccccc1)N(Cc1cccc(-c2ccc(CNCc3ccc4c(c3)OCO4)cc2)c1)C1CCN(Cc2ccccc2)CC1 [TCMDC-140619] | 40.48 |
| O=C(Nc1cccc(-c2ccc(-c3nc4cc(F)ccc4[nH]3)s2)c1)c1cccnc1 [TCMDC-136931] | -7.86 |
| CCCCCN1CCCN(Cc2cccc(NC(=O)c3cc4ccccc4s3)c2)CC1 [TCMDC-141872] | 97.12 |
| CN(C)CCN(C)Cc1ccc(-c2ccc(NC(=O)c3ccc(Cl)cc3)cc2)cc1 [TCMDC-132587] | -35.6 |

| Structure (SMILES) | % Inhibition [%] |
| --- | --- |
| COc1ccc2nccc([C@@H](O)CN3CCC(NCc4cc5ccccc5s4)CC3)c2c1 [TCMDC-140684] | 1.924 |
| Oc1ccc(CN2Cc3ccccc3OC3(CCN(Cc4c[nH]c5cnccc45)CC3)C2)cc1 [TCMDC-133377] | 0.4377 |
| O=C(Nc1cccc(-c2nn3ccccc3c2-c2ccnc(Nc3ccc(-c4cc[nH]n4)cc3)n2)c1)c1c(F)cccc1F [TCMDC-135915] | -3.577 |
| Cc1cc(=O)c(-c2ccc(Sc3ccc(Cl)cc3)cc2)c(C)[nH]1 [TCMDC-137403] | 33.38 |
| CCCCCCNC[C@@H](O)[C@H](Cc1ccccc1)NC(=O)c1cc(NCC)cc(N2CCCCS2(=O)=O)c1 [TCMDC-135218] | 27.85 |
| O=C(Nc1ccc(Cl)cc1)Nc1ccc(-c2ccc(-c3nc4ccccc4[nH]3)cc2)cc1 [TCMDC-133181] | -19.19 |
| O=C(Nc1ccc(Cl)cc1Cl)NC1CCN(CCCCCNC(=O)C2CC2c2ccc(Cl)c(Cl)c2)CC1 (stereo not drawn) [TCMDC-136257] | 1.836 |
| CCC[C@@H]([C@@H](CC1CCCCC1)C(=O)N[C@H](C(=O)Nc1nccc(N)n1)C(C)(C)C)N(O)C=O [TCMDC-138127] | 6.724 |
| CN1CCC(N2CCN(Cc3cccc(-c4ccc(-c5nc6ccc(C(F)(F)F)cc6[nH]5)cc4)c3)CC2)CC1 [TCMDC-133842] | 104 |
| COc1ccc(NC(=O)[C@H](CC(C)C)Nc2ccnc(Nc3ccccc3)n2)cc1 [TCMDC-134750] | -9.476 |
| Nc1ncc(-c2ccsc2)c2ccc(-c3cc(NCc4ccccc4)ncn3)cc12 [TCMDC-135660] | 18.52 |
| C[C@H]1CN(Cc2cccc(-c3cc(CNC(=O)c4cccc(CN5CCN(C/C=C/c6ccccc6)CC5)c4)ccc3F)c2)CCN1 [TCMDC-136208] | 114.8 |
| O=C(Nc1ccc(OC(F)(F)F)cc1)NC1CCN(c2ccnc3ccccc23)C1 (stereo not drawn) [TCMDC-133583] | -30.46 |
| O=C(NC1CCC1)C1CCN(C(c2ccc(Cl)cc2)c2ccc(Cl)cc2)CC1 [TCMDC-135520] | 57.43 |
| COc1ccc(NC(=O)/C=C/c2ccc(Oc3ccccc3Cl)c([N+](=O)[O-])c2)cc1OCCN(C(C)C)C(C)C [TCMDC-140388] | -71.01 |
| CC(CN1CCN(C)CC1)C(=O)Nc1ccc(-c2ccc(-c3nc4ccccc4[nH]3)s2)cc1 (stereo not drawn) [TCMDC-137140] | 86.65 |
| O=C(N[C@@H](CC1CCCCC1)C(=O)NC1CCCc2ccccc21)c1ccc(O)c(-c2ccc(Cl)c(Cl)c2)c1 (stereo partly drawn) [TCMDC-140869] | 28.8 |
| CCN(CC)CCN(Cc1ccc(-c2ccc(C(F)(F)F)cc2)cc1)C(=O)Cn1cc(Cc2cnn(C)c2)c(=O)nc1/C=C/c1cccc(F)c1F [TCMDC-140964] | 99.53 |
| COc1cccc(-c2cc3c(NCc4ccncc4)nccc3s2)c1 [TCMDC-135200] | -6.172 |
| c1ccc(Nc2nc(-c3ccccn3)cs2)nc1 [TCMDC-124275] | 108.4 |
| CCCc1cc(C(=O)N[C@@H](Cc2ccccc2)[C@H](O)CNC2CCOCC2)c(F)c(N2CCCCS2(=O)=O)c1 [TCMDC-135445] | 21.51 |
| O=C(/C=C/c1ccc(C(F)(F)F)cc1)NCCCCCN1CCCN(C(=O)Nc2ccc(Cl)cc2)CC1 [TCMDC-136106] | -46.09 |

| Structure (SMILES) | % Inhibition [%] |
| --- | --- |
| Cc1noc(C)c1-c1cccc(CNCc2ccc(-c3cccc(-c4nc5cc(C(F)(F)F)ccc5[nH]4)c3)cc2)c1.O=C(O)C(F)(F)F [TCMDC-133051] | -9.881 |
| CN(C1CCC(NC(=O)/C=C/c2ccccc2)CC1)C1CC2(CCN(C(=O)OC(C)(C)C)CC2)c2ccccc21 (stereo not drawn) [TCMDC-132880] | 63.78 |
| NC(N)=Nc1nc(-c2cccc(NC(=O)NCc3cccc4ccccc34)c2)cs1 [TCMDC-139552] | 11.54 |
| O=C(NCCCCCN1CCC(c2c[nH]c3ccccc23)CC1)Nc1cccc(C(F)(F)F)c1 [TCMDC-139217] | -48 |
| CCN(CC)Cc1ccc(OC)c(-c2cc3c(-c4ccc(C(=O)O)c(C(C)C)c4)ccnc3[nH]2)c1 [TCMDC-135051] | 59.03 |
| Cc1cccc2nc(-c3ccc(-c4ccc(NC(=O)Nc5ccc(Cl)cc5)cc4)s3)[nH]c12 [TCMDC-133176] | -22.37 |
| C[C@H](NC(=O)c1c(OC2CN(C(c3ccccc3)c3ccccc3)C2)c(-c2ccccc2)nc2ccccc12)C1CCCCC1 [TCMDC-135543] | -26.28 |
| Cc1c(-c2cccc(C(C)(C)NC3CCN(Cc4ccccc4)CC3)c2)cnc(N)c1C [TCMDC-138300] | 70.88 |
| CC(C)N(Cc1ccccc1)C(=O)CN1C(=O)COc2ccc(S(=O)(=O)N3CCCCCC3)cc21 [TCMDC-124755] | -21.1 |
| CCN(CC)CCNC(=O)/C(=C/C=C/c1cc2cc(Cl)c(Cl)cc2[nH]1)OC [TCMDC-139013] | -18.02 |
| Cc1ccc(O)c(C(=O)c2cnc3c(c2)c(-c2ccc(F)cc2)c(C#N)c(=O)n3C)c1 [TCMDC-124507] | 19.5 |
| Cc1noc(-c2ccc3c(c2)CCN(CCC2CCC(NC(=O)/C=C/c4cccc(Cl)c4)CC2)CC3)n1 (stereo not drawn) [TCMDC-139877] | -87.8 |
| Cc1ccccc1CN1CCCN(Cc2ccc(C(=O)Nc3ccc(Cl)cc3)cc2)CC1 [TCMDC-136402] | -5.846 |
| Cc1nc(-c2cccc(C(F)(F)F)c2)n2nc(Nc3ccc(OCCN4CCCC4)cc3)ncc12 [TCMDC-138911] | 108.6 |
| Cc1nc(N)nc(N)c1-c1ccc(Br)c([N+](=O)[O-])c1 [TCMDC-138071] | 1.652 |
| COc1cc(C(=O)N2CCOC(CCN3CCC4c5ccccc5CC43)(c3ccc(Cl)c(Cl)c3)C2)cc(OC)c1OC (stereo not drawn) [TCMDC-135567] | -73.24 |
| Cc1ccc(C(NC(=O)C2CCCCC2)c2ccc3cccnc3c2O)cc1 (stereo not drawn) [TCMDC-123654] | 50.75 |
| N=C(N)NN=CC(=O)Nc1ccc(Cl)cc1 [TCMDC-137472] | 9.695 |
| S=C(NCCN1CCOCC1)Nc1ccccc1 [TCMDC-123845] | -18.32 |
| O=c1cc(N2CCNCC2)c(Cl)nn1Cc1ccc(NS(=O)(=O)c2ccc(Oc3ccccc3)cc2)cc1 [TCMDC-141701] | 10.25 |
| CC(C)c1ccc(C=CC(=O)N2CCC(CCN3CCC(c4c[nH]c5ccccc45)CC3)CC2)cc1 [TCMDC-139942] | 110.7 |
| CC[C@H](C)CNC(=O)c1cncc(-c2cccc(CN3CCC(N4CCCC4)CC3)c2)c1 [TCMDC-134226] | 16.8 |
